Hit rate of the full screen: of about 390,000 compounds, about 760 (0.19%) were called active. About 3% were inconclusive and are not listed. Calls follow the shape of the dose curve; as a rule, active = well fitted inhibition curve with a large enough effect; inconclusive = small, poorly fitted or top-dose-only effect; inactive = flat fitted curve, though single readings scatter. The full list was thinned out, with actives kept by preference.
Test: qHTS for Inhibitors of Vif-A3F Interactions: qHTS; also: nearly all actives have a fitted effect of over 65% in size; as to activity, negative = active: % of control where 0% means no effect
Details: HeLa A3F-eYFP + Vif (tagged APOBEC3F with the HIV-1 protein that degrades it), YFP fluorescence increase; series mostly up to 46.1 µM; activity, negative = active: at the top concentration
Text: The recent discovery and characterization of host restriction factors, which provide a potent defense to invading retroviruses, has provided new targets for antiviral drug development. APOBEC3G (A3G) and APOBEC3F (A3F) are potent cytidine deaminases that block HIV-1 replication; HIV-1 expresses the Vif protein, which counteracts A3G and A3F by binding to them and inducing their proteasomal degradation. The Vif-A3G and Vif-A3F interactions provide two potential targets for development of small molecules which can interfere with the ability of Vif to degrade A3G or A3F. […] To identify inhibitors that can interfere with Vif mediated degradation of A3G and A3F, we have developed Hela cell lines that stably express A3G or A3F tagged with eYFP at the C-terminal end (A3G-eYFP or A3F-eYFP, respectively) and Vif. In the absence of an inhibitor, Vif induces degradation of A3G-eYFP and A3F-eYFP, and the cells are not fluorescent. In the presence of an inhibitor, it is expected that Vif will be unable to degrade A3G-eYFP and/or A3F-eYFP, resulting in an increase in yellow fluorescence. In this assays Vif A3F was screened against the Molecular Library Small Molecule Repository (MLSMR). NIH Chemical Genomics Center [NCGC] NIH Molecular Libraries Probe Centers Network [MLPCN] MLPCN Grant: MH093245 Assay Submitter (PI): Vinay Pathak, National Cancer Institute
5 uL of 700 cells/well of A3F-YFP cells are dispensed into black, clear bottom plates. The plates are incubated overnight at 37 deg C. 23 nL of compounds are added by pintool. The plates are incubated overnight at 37 deg C and then read on the TTP Acumen (Ex 488/ Em 500-530).
Potency is read from the fitted curve at half-maximal effect.

Structure (SMILES) | Potency | activity, negative = active
COC(=O)C1=C(c2cc3ccccc3o2)C[C@@H]2CC[C@H]1N2C(=O)NC1CCCCC1 |  | -0.572% (inactive)
CC(=CCOc1ccc2ccc(=O)oc2c1)C1=CC(=O)C(C)(C)O1 |  | -1.31% (inactive)
CCOc1ccc(CNC(=O)c2cccc(Nc3nc4ccccc4n4nnnc34)c2)cc1OC | 12.6 µM (active) | 
O=C(N/N=C/c1c(O)n(Cc2ccccc2)c(=O)[nH]c1=O)c1ccccc1 |  | -1.19% (inactive)
C=C(C)C1(CCCC)C(=O)NC(=S)NC1=O |  | -4.34% (inactive)
CCC(C)(O)C(=O)OC1C(=O)OC2CC3C(C)=CC(=O)C(O)C3(C)C3C4(O)OCC23C1C(C)C4O (stereo not given) |  | 4.47% (inactive)
Cn1cc(/C=C/c2nc3ccccc3c(=O)n2-c2ccccc2)c2ccccc21 |  | -2.89% (inactive)
COC(=O)C1=C(c2ccc(Cl)c(C(F)(F)F)c2)C[C@@H]2CC[C@H]1N2C(=O)NC(C)C |  | -0.754% (inactive)
O=c1c2ccccc2nc(/C=C/c2ccc(F)cc2)n1-c1ccccc1O | 22.4 µM (active) | 
Cc1ccc2c(c1)=C/C(=C\c1c(O)[nH]c(=O)[nH]c1=O)C(=O)N=2 |  | -6.73% (inactive)
CC(C)(C)c1ccc(OC(=O)N2CCCCC2)cc1 |  | -16.2% (inactive)
CCCn1c(C(=O)c2ccccc2OC)nc2ccccc21 |  | 3.65% (inactive)
COC(=O)C1=C(c2cc3ccccc3s2)C[C@@H]2CC[C@H]1N2C(=O)NCc1cccc2ccccc12 |  | 6.94% (inactive)
CC1=CC(=Cc2sc3ccccc3[n+]2C)C=C(C)O1 | 5.01 µM (active) | 
O=c1c2ccccc2[nH]c(=S)n1-c1cccc(Cl)c1 |  | -2.68% (inactive)
CC/C(=N\NC(=O)c1ccccc1O)c1c(O)n(Cc2ccccc2)c(=O)[nH]c1=O | 11.2 µM (active) | 
O=c1c2ccccc2nc(/C=C/c2ccco2)n1-c1ccccc1O |  | 0.199% (inactive)
CNP1(NC)=Nc2nn(-c3ccccc3)c(N)c2C(c2ccccc2)=N1 |  | 10.7% (inactive)
CCC(=NCc1ccco1)c1c(O)n(Cc2ccccc2)c(=O)[nH]c1=O |  | -1.46% (inactive)
COc1cc(Cn2c(N)c(C(=O)NCc3ccco3)c3nc4ccccc4nc32)cc(OC)c1OC |  | -27.3% (inactive)

Source: PubChem BioAssay AID602313 (National Center for Advancing Translational Sciences (NCATS), 2012)
